Experimental findings from PubChem BioAssay (Tox21) are described below.

Values joined by “and” are separate entries in the source; they are usually repeats but may differ in a detail not shown here. Equal entries are not always repeated. Records with an inconclusive call do not appear. Active and inactive are the calls of the source. Calls follow the shape of the dose curve; as a rule, active = well fitted cell-killing curve with a large enough effect in the repeat runs; inconclusive = weak or mixed curves, or effect the other way; inactive = no such curve, though single readings can be large or run the other way.
% is scaled to controls: 0 for no effect and ±100 for the full control effect; potency is read from the fitted curve at half-maximal effect.

The assay in a line: qHTS assay to identify small molecule antagonists of the progesterone receptor (PR) signaling pathway - cell viability counter screen (AID 1346798). Also: nearly all actives have a fitted effect of over 50% in size. The conditions noted are these: PR-UAS-bla HEK293T viability, CellTiter-Glo luminescence, 16 h; series mostly up to 92.4 µM; activity change, negative = cytotoxicity: at the top concentration. From the text: National Center for Advancing Translational Sciences [NCATS]
NIH Chemical Genomics Center [NCGC]
U.S. Environmental Protection Agency [EPA]
National Institutes of Environmental Health Sciences [NIEHS]
National Toxicology Program [NTP]
U.S. Food and Drug Administration [FDA]
Progesterone receptor (PR), a nuclear hormone receptor, plays an important role in development, metabolic homeostasis and reproduction. It is activated by the steroid hormone progesterone. Endocrine disrupting chemicals (EDCs) and their interactions with steroid hormone receptors like PR causes disruption of normal endocrine function. To identify the compounds that inhibit PR signaling, a PR-UAS-bla GripTite cell line i.e. PR-UAS-bla HEK293T (Invitrogen, Carlsbad, CA, USA) containing a beta-lactamase reporter gene under the control of an UAS response element was used to screen Tox21 10K compound library. The cytotoxicity of the Tox21 compound library against the PR-bla cell line was tested in parallel by measuring the cell viability using CellTiter-Glo assay in the same wells.
Tox21 Assay Protocol Summary:
PR-UAS-bla HEK293T cells were dispensed at 3,000 cells/4 uL of assay medium containing 2% charcoal stripped FBS per well into black wall/clear-bottom 1536-well plates using a Multidrop Combi (ThermoFisher Scientific, Waltham, MA) dispenser. After the assay plates were incubated at a 37C and 5% CO2 for 4 hr, 23 nL of compounds dissolved in DMSO, positive controls or DMSO only was transferred to the assay plate by a Pintool station (Kalypsys, San Diego, CA), followed by addition of 1 uL of R5020 in assay medium using a Flying Reagent Dispenser (FRD, Aurora Discovery, San Diego, CA). The plates were incubated at 37C and 5% CO2 for 16 hr. Then 1 uL of LiveBLAzer B/G FRET substrate was added using a Flying Reagent Dispenser, the plates were incubated at room temperature for 2 hours, and fluorescence intensity was measured by an Envision plate reader (PerkinElmer, Shelton, CT). For cell viability readout that measures cytotoxicity, 4 uL/well of CellTiter-Glo reagent was added into the assay plates using a FRD. After 30 min incubation at room temperature, the luminescence intensity in the plates was measured using a ViewLux (PerkinElmer) plate reader.
In general terms: Quantitative high-throughput screening tests each substance at several concentrations.
Turning to `COC1CC(=C(c2cccs2)c2cccs2)C[N+](C)(C)C1` (stereo not given), the “activity change, negative = cytotoxicity” value is -2.5% [at 42.5 µM] (inactive).
Turning to `O=C(O)c1ccc(=O)[nH]c1`, the “activity change, negative = cytotoxicity” value was 4.26% [at 42.5 µM] (inactive).
Same read-out and setting: with `CC1(C)CC(=O)CC(C)(C)N1[O]` the figure was -15.1% (inactive); with `COc1ccc(C(O)(c2cncnc2)C2CC2)cc1` (stereo not given), -5.53% (inactive).
Take `C[CH2][Hg][S]c1ccccc1C(=O)O`: the Potency was 2.73 µM (active) and 6.68 µM (active).
The same measure, in the same setting: to `CC(C)c1ccc(OP(=O)(Oc2ccc(C(C)C)cc2)Oc2ccc(C(C)C)cc2)cc1` belongs 30.6 µM (active).
Turning to `CC(C)CCCCCCCOC(=O)c1ccccc1C(=O)OCCCCCCCC(C)C`, the “activity change, negative = cytotoxicity” value was -5.91% (inactive).
Still for that read-out and setting: with `CN1CC[C@]23c4c5ccc(O)c4O[C@H]2[C@@H](O)CC[C@H]3[C@H]1C5` the figure was -25% (inactive); with `CC(Cc1ccccc1)NCc1ccccc1Cl` (stereo not given), -4.64% [at 42.5 µM] (inactive); with `CCCCCCCCCCCCN(C)C`, -16.9% (inactive).
In the case of `Nc1cccc2ccccc12`, the Potency entry was “inactive”.
Turning to `C=CC(=O)OCC`, the “activity change, negative = cytotoxicity” value was 4.11% (inactive).
Regarding `CN(C)C(=O)Nc1cccc(OC(=O)NC(C)(C)C)c1`, the “activity change, negative = cytotoxicity” value is -15.3% (inactive).
As to `O=C(O)c1cc(I)cc(I)c1I`, the “activity change, negative = cytotoxicity” value is -40% (inactive).
Same read-out and setting: to `CCCSP(=S)(OCC)Oc1ccc(SC)cc1` (stereo not given) belongs -1.68% (inactive); to `N#CC(C#N)=C(C#N)C#N`, 5.27% (inactive); to `NP(N)(=O)NC(=O)c1ccc(F)cc1`, -16.6% [at 42.5 µM] (inactive).
On the same count and under the same terms, with `CCCCC1C(=O)NC(=O)N(C2CCCCC2)C1=O` (stereo not given) the figure was 12.4% [at 42.5 µM] (inactive); with `NC(=O)CF`, 4.38% (inactive); with `O=CC=O`, -1.04% (inactive).
On to `CN(C)c1ccc(N=O)cc1`, for which the Potency was 38.7 µM (active) and 48.6 µM (active).
On to `O=C(O)C(F)(F)C(F)(F)C(F)(F)C(F)(F)C(F)(F)C(F)(F)C(F)(F)C(F)(F)F`, for which the “activity change, negative = cytotoxicity” value is 1.21% (inactive).
Same read-out and setting: to `Cc1cccc(C)c1NC1=NCCCS1` belongs -11.8% [at 42.5 µM] (inactive).
For `COP(=O)(OC)OC(Br)C(Cl)(Cl)Br` (stereo not given), the Potency result was “inactive”.
Take `CCCBr`: the “activity change, negative = cytotoxicity” value is -3.08% (inactive).
With `CCNC(=O)NC(=O)/C(C#N)=N/OC`, the “activity change, negative = cytotoxicity” value was 1.59% (inactive).
On the same count and under the same terms, to `ClCc1ccccc1Cl` belongs 0.148% (inactive); to `C[N+]1(CCC(C(N)=O)(c2ccccc2)c2ccccc2)CCCCC1`, 5.83% [at 42.5 µM] (inactive).
In the case of `CCC(=O)O[C@@H]1C=C2CCC3C(CCC4(C)C3CC[C@@H]4OC(=O)CC)C2CC1` (stereo not given in full), the “activity change, negative = cytotoxicity” value was -2.42% [at 42.5 µM] (inactive).
`Oc1cccc(Cl)c1`: the “activity change, negative = cytotoxicity” value was -3.97% (inactive).
On the same count and under the same terms, to `OC[P+](CO)(CO)CO` belongs 0.423% (inactive); to `C=CCc1ccc(OC(=O)Cc2ccccc2)c(OC)c1`, -1.8% (inactive).
On to `c1ccc2c(c1)-c1cccc3cccc-2c13`, for which the Potency entry was “inactive”.
For `CCOP(=S)(S)OCC`, the “activity change, negative = cytotoxicity” value was 4.14% (inactive).
For the molecule `C[Si](Cn1cncn1)(c1ccc(F)cc1)c1ccc(F)cc1`, the Potency result was “inactive”.
Regarding `C=CC(=O)NC(C)(C)CC(C)=O`, the “activity change, negative = cytotoxicity” value is -13.2% (inactive).
Regarding `Nc1ccc2c(c1)Cc1ccccc1-2`, the “activity change, negative = cytotoxicity” value was 26.7% (inactive).
The same measure, in the same setting: to `CCCC[N+]1(C)[C@@H]2CC(OC(=O)[C@H](CO)c3ccccc3)C[C@H]1[C@@H]1O[C@@H]12` (stereo not given in full) belongs 3.37% [at 42.5 µM] (inactive); to `CCC[N+](CCC)(CCC)CCC`, -0.163% (inactive); to `NNCCO`, 1.16% (inactive).
